Bioassay records deposited in PubChem BioAssay by several laboratories.
MITF TRPM1 inh: reduces MITF-dependent TRPM1 promoter luciferase signal | inhibition, % at 12.5 µM | AID 488899 | 330,000 compounds, 0.83% hits | SK-MEL-5 TRPM1 promoter luciferase, 24 h;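 active = mean inhibition across replicates of 60% or more, whatever share of single replicates reaches that level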
LGR2 inh: Drosophila LGR2 receptor signaling inhibition. HEK293 LGR2, CRE-luciferase, bursicon-stimulated, 4 h. inhibition, % at 9.99 µM. 380,000 compounds, 0.35% hits. AID 720647;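 active = drop in luminescence signal, shown as inhibition above about 50% in the replicate tests, limit read from the data, passing the limit was not always enough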;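 also: agonist challenge used bursicon conditioned medium at about half maximal strength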
LMP1 NFkB inh: Epstein-Barr LMP1 NF-kappaB reporter inhibition; 350,000 compounds, 0.69% hits; LMP1-induced NF-kappaB luciferase reporter cells, luminescence; inhibition, % at 12.5 µM; AID 504558; in the data active = inhibition above about 41%
TROY NFkB inh: blocks TROY-dependent signaling in reporter cells; Q293 LMP1-TROYcd NF-kB luciferase reporter, 4 h; inhibition, % at 10 µM; 360,000 compounds, 0.98% hits; AID 1347056;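 active = compounds whose plate-normalised and pattern-corrected inhibition of the luciferase reporter signal at the single screening dose is 50% or more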
TWEAK Fn14 block: inhibitors of TWEAK-Fn14 interaction signaling. TWEAK-stimulated Fn14 reporter cells, luciferase luminescence, 8 h. inhibition, % at 10 µM. 360,000 compounds, 2% hits; in the data active = inhibition above about 50%
MITF act: activators of MITF-driven TRPM1 promoter activity in SK-MEL-5 cells; SK-MEL-5 TRPM1-promoter luciferase, 24 h; % of positive control, neutral wells = 0; activation, % at 12.5 µM; 300,000 compounds, 0.75% hits;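 active = mean activation of at least 80% with every replicate also reaching 80%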
Hits are given with their value; - = inactive; . = not tested or not shown. Only some compounds are listed: those with a hit (about 3% of all), similar ones and a draw of the others.

SMILES	MITF TRPM1 inh	LGR2 inh	LMP1 NFkB inh	TROY NFkB inh	TWEAK Fn14 block	MITF act
Cc1ccccc1-c1ccc([C@H]2[C@@H](CO)N3CCCCN(C(=O)c4cccnc4)C[C@@H]23)cc1	.	-	.	.	.	.
COc1cc(Cl)ccc1OCc1cc(C(=O)N2C[C@]3(C)C[C@H]2CC(C)(C)C3)no1	-	-	-	-	-	125
CCCC(=O)Nc1ccc2c(c1)OC[C@@H](C)N(C(=O)c1ccccn1)C[C@@H](C)[C@@H](OC)CN(C)C2=O	.	-	.	.	.	.
O=C(NCC1CCCCC1)[C@H]1[C@H](CO)[C@H]2Cn3c(ccc(C4=CCCC4)c3=O)[C@@H]1N2C(=O)CC1CC1	.	-	.	.	.	.
COc1ccccc1-c1ccc2n(c1=O)C[C@@H]1[C@@H](CO)[C@H](C(=O)N3CCCCC3)[C@H]2N1CC1CC1	.	-	.	.	.	.
C[C@@H]1CN([C@@H](C)CO)S(=O)(=O)c2ccc(/C=C/c3ccccc3)cc2O[C@H]1CN(C)C(=O)NC1CCCC1	.	-	.	.	.	.
CC(C)(C)S(=O)N1Cc2cc(C(=O)NCC(F)(F)F)nc(-c3cccc(-c4cccc(F)c4)c3)c2[C@@H]1CCO (some centres undefined)	.	-	.	-	53	.
Cc1ccc(OCCOc2cccc(Br)c2)c([N+](=O)[O-])n1	-	-	-	-	-	103
Cc1sc2ncnc(N3CCC(C(=O)Nc4nc(-c5cccs5)cs4)CC3)c2c1C	-	-	-	-	67	-
CN(C)CCCn1cnc2c(c1=N)C(c1ccccc1)c1ccc3ccccc3c1O2 (centres undefined)	99	-	-	-	-	-
CCOc1ccc(C(=O)Nc2cccc(C(=O)O)c2C)cc1Cl	67	70	-	-	68	-
CCS(=O)(=O)N1CCC2(CC1)CN(Cc1cccnc1)[C@@H](CO)c1c2c2ccc(OC)cc2n1C	.	-	.	.	.	.
CCCN(CC1CC1)c1nc(C)nc(Nc2c(Cl)cc(Cl)cc2Cl)c1Cl	-	-	78.3	-	-	-
Cc1ccc2oc(-c3ccc(NC(=O)CC(C)C)cc3)nc2c1	-	-	-	-	-	100.7
O=C(N[C@@H]1CC[C@H](CC(=O)N2CCCCC2)O[C@H]1CO)c1ccc2c(c1)OCO2	.	-	.	.	.	.
O=C(c1ccccc1F)N1CC[C@@H]2[C@H](CO)Nc3ccc(Br)cc3[C@@H]21	.	-	.	.	.	.
CC1Cc2ccccc2N1C(=O)COC(=O)/C=C/c1ccc(F)cc1 (centres undefined)	-	-	-	-	-	-
COc1ccc(Cn2nnnc2C(C(C)C)N(Cc2ccco2)Cc2cccs2)cc1 (centres undefined)	-	.	-	.	80	-
C[C@@H]1CCCCO[C@@H](CN(C)S(C)(=O)=O)[C@H](C)CN([C@H](C)CO)C(=O)c2cc(NC(=O)Nc3ccccc3)ccc2O1	.	-	.	.	.	.
COc1cccc(C(=O)C(C#N)=C(SC)SC)c1	82	-	-	-	-	.
O=C(NCCN1CCCC1)[C@H]1[C@H](CO)[C@H]2Cn3c(cccc3=O)[C@@H]1N2C(=O)NC1CCCC1	.	-	.	.	.	.
C[C@@H]1CN([C@@H](C)CO)C(=O)Cc2cc(NS(=O)(=O)c3ccc(F)cc3)ccc2O[C@H]1CN(C)C(=O)Nc1ccc2c(c1)OCO2	.	-	.	.	.	.
O=C(COc1cc(Cl)c(Cl)cc1Cl)Nc1cccc(O)c1	-	-	-	-	-	139
CCc1ccc(-n2cccc2/C=C2/C(=N)N3C(=NC2=O)SN=C3S(C)(=O)=O)cc1	-	-	-	59.1	-	-
COc1cc(OC)cc(-c2oc(=O)c3cc(OC)c(OC)cc3c2C#CCCO)c1	-	-	-	-	-	-
SMILES	MITF TRPM1 inh	LGR2 inh	LMP1 NFkB inh	TROY NFkB inh	TWEAK Fn14 block	MITF act
CCOC(=O)CNC(=O)CSc1nnc(NC(=O)c2ccc(C)cc2)s1	-	73	55	-	68	-
CCCCCCc1cc2cc(-c3nnc(-c4ccccc4OC)o3)c(=O)oc2cc1O	-	.	-	-	-	-
CC(C)(C)OC(=O)N/N=C\C=C\c1ccc2c(c1)OCO2	-	-	-	-	-	119
CC1=C/C(=N\Nc2ccccc2[N+](=O)[O-])CC(C)(C)C1	-	-	-	58.4	-	-
Cc1ccc(N(CC(=O)Nc2ccc3c(c2)OCCO3)S(=O)(=O)c2c(C)n[nH]c2C)cc1	-	.	-	-	-	-
O=C(Cc1ccccn1)N[C@@H]1CC[C@@H](CC(=O)N2CCCCC2)O[C@@H]1CO	.	-	.	.	.	.
C[C@H](CO)N1C[C@H](C)[C@@H](CN(C)Cc2ccc(Cl)c(Cl)c2)OCc2cn(nn2)CCCC1=O	.	-	.	.	.	.
Cc1ccc(CSC(Nc2ccc(F)cc2)=C(C#N)C#N)cc1	-	.	-	-	53	-
COc1ccccc1C#Cc1ccc([C@H]2[C@@H](C#N)N(C(=O)C3CCCC3)[C@H]2CO)cc1	.	-	.	.	.	.
COc1cccc(C(=O)Nc2ccccc2-c2ccccc2)c1	-	-	-	-	-	-
C[C@H](O)C#Cc1ccc2c(c1)O[C@@H](CN(C)C(=O)CN(C)C)[C@H](C)CN([C@H](C)CO)S2(=O)=O	.	-	.	.	.	.
O=C(C[C@H]1C=C[C@H](NC(=O)c2cccc(F)c2)[C@@H](CO)O1)NCc1ccccc1	.	-	.	.	.	.
O=[N+]([O-])c1cccnc1S(=O)(=O)c1ccccc1	-	-	-	-	95.1	-
CC1(C(=O)OCC(=O)c2c[nH]c3ccccc23)CC1(Cl)Cl (centres undefined)	-	-	-	-	-	96
Cc1ccc(S(=O)(=O)N(C)c2ccc(OCC(=O)Nc3nc4ccccc4s3)cc2)cc1	-	-	-	-	70	-
O=C(Nc1ccc(-c2nc3ncccc3o2)cc1)c1ccco1	-	.	-	-	-	104
CC(C)Nc1nc(Nc2ccccc2Cl)c2sccc2n1	.	-	.	-	64	.
c1ccc(Cn2c(-c3ccco3)nc3nc4ccccc4nc32)cc1	-	.	-	-	-	90.0
COc1cc(OC)c(N(C)S(=O)(=O)c2cccc(C(=O)OCC(=O)N(C)C3CCCCC3)c2)cc1Cl	.	-	-	-	-	.
C[C@@H]1CCCCO[C@H](CN(C)Cc2ccc(C(F)(F)F)cc2)[C@H](C)CN([C@H](C)CO)C(=O)c2cc(NC(=O)C3CCCCC3)ccc2O1	.	-	.	.	.	.
Oc1cccc2c(NC(=S)Nc3ccc(SC(F)F)cc3)cccc12	-	-	-	64	60	-
CCCNC(=O)C[C@H]1C[C@H]2c3cc(NC(=O)Nc4ccccc4)ccc3O[C@H]2[C@H](CO)O1	.	-	.	.	.	.
N=c1c2c(ncn1CCCO)Oc1c(ccc3ccccc13)C2c1ccccc1 (centres undefined)	-	-	-	-	-	-
CC1CCC(C(C)C)C(OC(=O)Cn2c(-c3ccc(Cl)cc3)[n+](C)c3ccccc32)C1 (centres undefined)	89.5	-	-	-	59.2	-
C[C@@H]1CN([C@@H](C)CO)C(=O)c2cccc(NC(=O)Nc3cccc4ccccc34)c2O[C@H]1CN(C)C(=O)NC1CCCCC1	.	-	.	.	.	.
Cc1noc(C)c1S(=O)(=O)Nc1ccc2c(c1)CC(=O)N([C@@H](C)CO)C[C@H](C)[C@H](CN(C)C)O2	.	-	.	.	.	.
CC1CN(S(=O)(=O)c2ccc(C(=O)Nc3nncs3)cc2)CC(C)O1 (centres undefined)	-	-	-	-	-	-
CCCNC(=O)COC(=O)c1ccccc1C(=O)c1ccc(Cl)c([N+](=O)[O-])c1	87	106	48	67	99	-
Cc1csc(NC(=O)c2ccc(N3CCCC3=O)cc2)n1	-	90.5	68.9	69.7	90.3	-
